In PubChem BioAssay (NCATS):
Results filed as inconclusive are left out. A call without a number means that no potency is given here. A number with no mark means an inactive call. Calls of active or inactive are those of the source. Calls follow the shape of the dose curve; as a rule, active = well fitted curve in the direction sought with a large enough effect; inconclusive = small, poorly fitted or top-dose-only effect, or another doubt; inactive = no such curve, though single readings can be large; an effect the other way counts as inactive or inconclusive.

How the values were obtained:
[1] = target: Rap guanine nucleotide exchange factor 3 (Homo sapiens) (UniProt O95398); test: Confirmatory qHTS for agonist of cAMP-regulated guanine nucleotide exchange factor 3 (EPAC1) (AID 1645881);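 also: EPAC1 catalysed release of BODIPY-GDP from Rap1B seen as fluorescence loss; nearly all actives have a fitted effect of over 75% in size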
[2] = target: Rap guanine nucleotide exchange factor 4 (Homo sapiens) (UniProt Q8WZA2); test: Confirmatory qHTS for agonist of cAMP-regulated guanine nucleotide exchange factor 4 (EPAC2) (AID 1645884);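 also: nucleotide exchange releases bodipy-GDP from Rap1 and this lowers its fluorescence; nearly all actives have a fitted effect of over 65% in size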
[3] = target: Rap guanine nucleotide exchange factor 4 (Homo sapiens) (UniProt Q8WZA2); test: Confirmatory qHTS for antagonist of cAMP-regulated guanine nucleotide exchange factor 4 (EPAC2) (AID 1645885); also: nearly all actives have a fitted effect of over 25% in size; also: potency is read from the fitted curve at half-maximal effect

Sequence of Rap guanine nucleotide exchange factor 4 (Homo sapiens) (Q8WZA2 whole entry, looked up): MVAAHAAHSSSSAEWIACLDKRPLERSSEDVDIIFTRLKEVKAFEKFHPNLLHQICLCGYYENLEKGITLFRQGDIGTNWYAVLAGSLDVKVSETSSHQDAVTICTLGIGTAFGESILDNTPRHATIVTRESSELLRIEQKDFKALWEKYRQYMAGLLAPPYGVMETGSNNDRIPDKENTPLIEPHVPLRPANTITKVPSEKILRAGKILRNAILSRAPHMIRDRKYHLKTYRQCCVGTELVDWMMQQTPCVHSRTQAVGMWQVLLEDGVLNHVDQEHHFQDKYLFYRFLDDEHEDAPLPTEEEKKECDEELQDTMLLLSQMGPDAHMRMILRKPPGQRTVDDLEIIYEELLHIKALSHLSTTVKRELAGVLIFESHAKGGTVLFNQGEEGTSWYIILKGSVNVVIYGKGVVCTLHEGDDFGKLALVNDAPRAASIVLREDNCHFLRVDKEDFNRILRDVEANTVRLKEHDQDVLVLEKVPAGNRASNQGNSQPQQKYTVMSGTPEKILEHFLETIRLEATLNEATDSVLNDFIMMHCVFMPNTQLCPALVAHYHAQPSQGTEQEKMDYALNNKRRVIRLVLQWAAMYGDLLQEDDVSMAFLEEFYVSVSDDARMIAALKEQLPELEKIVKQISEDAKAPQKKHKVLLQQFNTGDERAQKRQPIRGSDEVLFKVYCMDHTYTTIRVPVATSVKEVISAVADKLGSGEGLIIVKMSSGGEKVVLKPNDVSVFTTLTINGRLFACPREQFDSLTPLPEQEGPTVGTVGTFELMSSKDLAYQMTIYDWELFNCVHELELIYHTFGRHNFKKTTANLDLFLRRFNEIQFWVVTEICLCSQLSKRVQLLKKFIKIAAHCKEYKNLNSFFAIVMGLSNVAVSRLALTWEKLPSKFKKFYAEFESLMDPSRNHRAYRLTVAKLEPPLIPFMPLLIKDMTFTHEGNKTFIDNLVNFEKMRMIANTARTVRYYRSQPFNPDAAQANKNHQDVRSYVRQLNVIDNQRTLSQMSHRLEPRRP
Sequence of Rap guanine nucleotide exchange factor 3 (Homo sapiens) (O95398 whole entry, looked up): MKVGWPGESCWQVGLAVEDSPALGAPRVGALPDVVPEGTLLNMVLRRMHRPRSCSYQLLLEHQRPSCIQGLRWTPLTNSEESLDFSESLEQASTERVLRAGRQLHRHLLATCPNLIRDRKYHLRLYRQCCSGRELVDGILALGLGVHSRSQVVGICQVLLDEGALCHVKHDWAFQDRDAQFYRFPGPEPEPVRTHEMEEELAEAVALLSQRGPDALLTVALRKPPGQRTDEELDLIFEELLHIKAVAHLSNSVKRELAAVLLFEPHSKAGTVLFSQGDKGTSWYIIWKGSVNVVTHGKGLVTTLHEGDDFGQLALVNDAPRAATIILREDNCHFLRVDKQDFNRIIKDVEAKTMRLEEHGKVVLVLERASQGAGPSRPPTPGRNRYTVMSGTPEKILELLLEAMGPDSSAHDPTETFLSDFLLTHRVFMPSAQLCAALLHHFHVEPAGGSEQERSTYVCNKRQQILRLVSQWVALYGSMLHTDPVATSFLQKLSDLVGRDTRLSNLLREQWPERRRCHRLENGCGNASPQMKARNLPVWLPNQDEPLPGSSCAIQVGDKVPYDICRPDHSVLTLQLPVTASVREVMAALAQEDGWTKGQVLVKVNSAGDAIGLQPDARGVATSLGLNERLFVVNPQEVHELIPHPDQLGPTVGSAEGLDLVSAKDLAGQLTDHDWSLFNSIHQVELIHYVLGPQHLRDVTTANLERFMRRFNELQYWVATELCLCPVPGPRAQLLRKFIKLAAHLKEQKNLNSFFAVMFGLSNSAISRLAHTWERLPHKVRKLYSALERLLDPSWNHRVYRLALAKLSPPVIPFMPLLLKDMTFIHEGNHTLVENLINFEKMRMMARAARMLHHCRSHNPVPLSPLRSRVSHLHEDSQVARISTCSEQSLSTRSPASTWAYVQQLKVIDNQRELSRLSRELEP

Row | SMILES | Potency [1] | Potency [2] | Potency [3] | activation [2] | outcome [3]
1 | CC[N+](C)(C)c1ccc(/C=C/c2ccnc3ccccc23)cc1 | inactive | inactive | – | – | –
2 | COC(=O)c1ccc2c(=O)n(CCCCCC(=O)N3CCN(c4cc(C)ccc4C)CC3)c(=O)[nH]c2c1 | inactive | inactive | inactive | – | –
3 | COc1ccc(S(=O)(=O)N2CCCCC2)cc1NC(=O)c1c(F)cccc1Cl | inactive | inactive | inactive | – | –
4 | Oc1ccc(N=Cc2ccc(OCc3ccccc3)cc2)cc1 | inactive | – | inactive | 11.9% [at 17.1 µM, percent relative to cAMP agonist control] | –
5 | O=S1(=O)CCOC[C@H](CC2CCCCC2)N1Cc1cccc(C(F)(F)F)c1 | inactive | – | inactive | 4.69% [at 17.1 µM, percent relative to cAMP agonist control] | –
6 | CCc1cc(-c2n[nH]c(C)c2-c2ccccc2Cl)c(O)cc1OC | inactive | inactive | inactive | – | –
7 | O=C1NC[C@H](Cc2ccccc2)N(C[C@@H]2CCCN2C[C@H](Cc2ccc(O)cc2)N2C[C@H](Cc3ccc(O)cc3)N(CC3CCCCC3)C(=O)C2=O)C1=O | inactive | – | inactive | 15.7% [at 17.1 µM, percent relative to cAMP agonist control] | –
8 | CCOC(=O)c1ccc(-n2c(N)c(C(=O)OC)c3nc4ccccc4nc32)cc1 | inactive | inactive | – | – | inactive [at 12.7 µM]
9 | CC(C)Oc1cc(F)ccc1-c1cc(C(=O)Nc2ccc(C(C)C)cc2)[nH]n1 | inactive | inactive | inactive | – | –
10 | CCN(CC)c1ccccc1/C=C/[n+]1ccc(CCCCI)c2ccccc21 | inactive | inactive | 49.4 µM (active) | – | –
11 | NC(=O)c1c(NC(=O)CSc2nnc(-c3ccco3)n2N)sc2c1CCCC2 | inactive | inactive | inactive | – | –
12 | O=C(O)/C=C\C(=O)Nc1ccccc1C#Cc1ccc(Br)cc1 | inactive | inactive | 1.35 µM (active) | – | –
13 | C/C(=N\Nc1ccc([N+](=O)[O-])cc1)c1ccc(O)cc1 | inactive | inactive | 26.9 µM (active) | – | –
14 | CN(CC(=O)Nc1ccc(Cl)c(C(F)(F)F)c1)CC(=O)NC1CCCCC1 | inactive | inactive | inactive | – | –
15 | COC(=O)c1ccc(CSc2nc3scc(-c4cccs4)c3c(=O)[nH]2)o1 | inactive | inactive | inactive | – | –
16 | O=C1CCCC2=C1CC(C(=O)OCc1ccccc1)C(=O)N2Cc1ccccc1 (stereo not given) | inactive | – | inactive | 0% [at 17.1 µM, percent relative to cAMP agonist control] | –
17 | Cn1c(SCC(=O)c2ccc3c(c2)Cc2ccccc2-3)nnc1-c1ccccc1 | inactive | – | inactive | 0% [at 17.1 µM, percent relative to cAMP agonist control] | –
18 | O=C(Nc1cc(Cl)cc(Cl)c1)c1ccc(F)c(S(=O)(=O)NC2CCCC2)c1 | inactive | inactive | – | – | inactive [at 12.7 µM]
19 | CN(C)S(=O)(=O)N(CC(=O)NCCSc1ccc(Cl)cc1)c1ccccc1 | inactive | inactive | inactive | – | –
20 | O=C(Nc1cccc(NC(=O)c2cccs2)c1)c1ccc(Br)o1 | inactive | inactive | inactive | – | –
21 | CCOC(=O)c1c(C)oc2c1c(C=NCCO)c(O)c1ccccc12 | inactive | – | inactive | 10.2% [at 17.1 µM, percent relative to cAMP agonist control] | –
22 | Cc1ccccc1/C=C1\SC(=S)N(/N=C/c2cc([N+](=O)[O-])ccc2O)C1=O | inactive | inactive | inactive | – | –
23 | COC(=O)[C@]12CCCCC=C1N(Cc1ccco1)C(=O)[C@H](CC(=O)NCc1cccs1)C2 | inactive | inactive | inactive | – | –
24 | COc1cc(S(=O)(=O)NC2CCCCC2C)ccc1Cl (stereo not given) | inactive | inactive | inactive | – | –
25 | COc1ccc(SC[C@H](C)CN2CC[C@H](C(C)(C)C)CCC2=O)cc1 | inactive | inactive | 35 µM (active) | – | –
26 | Cc1ccccc1CN1C(=O)C(C)Sc2ccc(-c3ccco3)cc21 (stereo not given) | inactive | inactive | inactive | – | –
27 | Cc1nc2c(OCc3ccc(OC(F)F)cc3)cccn2c1N(C)C(=O)CCC1CCCC1 | inactive | inactive | 26.9 µM (active) | – | –
